According to PubChem BioAssay (Tox21):
Records with an inconclusive call do not appear. Activity calls are given as the source filed them. Calls come from the whole dose curve; as a rule, active = well fitted activation curve with a large enough effect in the signal ratio in the repeat runs (not every such curve was filed as active); inconclusive = weak or mixed curves, or effect the other way; inactive = no such curve, though single readings can be large or run the other way; the % refers to the signal ratio.

biological target: Peroxisome proliferator-activated receptor gamma (Homo sapiens) (UniProt P37231); experiment: qHTS assay to identify small molecule agonists of the peroxisome proliferator-activated receptor gamma (PPARg) signaling pathway (AID 743094); settings: HEK293H PPARg-UAS-bla, beta-lactamase FRET ratio, 17 h; series mostly up to 57 µM; activation: at the top concentration
Description: U.S. Tox21 Program National Center for Advancing Translational Sciences [NCATS] NIH Chemical Genomics Center [NCGC] U.S. Environmental Protection Agency [EPA] National Institutes of Environmental Health Sciences [NIEHS] National Toxicology Program [NTP] U.S. Food and Drug Administration [FDA] Tox21 Assay Overview: The peroxisome proliferator-activated receptors (PPARs) are lipid-activated transcription factors of the nuclear receptor superfamily with three distinct subtypes namely PPAR alpha, PPAR delta (also called PPAR beta) and PPAR gamma (PPARg). All these subtypes heterodimerize with Retinoid X receptor (RXR) and these heterodimers regulate transcription of various genes. PPAR-gamma receptor (glitazone receptor) is involved in the regulation of glucose and lipid metabolism. To identify the compounds that activate PPAR-gamma signaling, GeneBLAzer PPAR gamma UAS-bla HEK293H cell line (Invitrogen, Carlsbad, CA, USA) containing a beta-lactamase reporter gene under control of the control of an upstream activator sequence (UAS) stably integrated into HEK293H cells was used to screen Tox21 compound library.
Tox21 Assay Protocol Summary: PPARg-bla cells were dispensed at 3000 cells/6uL/well in 1536-well black wall/clear bottom plates using a Multidrop Combi (Thermo Fisher Scientific, Waltham, MA) dispenser. After the assay plates were incubated at 37C and 5% CO2 for 5 h, 23 nL of compounds dissolved in DMSO, positive controls or DMSO only was transferred to the assay plate by a Pintool station (Kalypsys, San Diego, CA). The assay plates were incubated at 37C for 17 h. After 1 uL of LiveBLAzerTM B/G FRET substrate was added using a Bioraptr Flying Reagent Dispenser (FRD) workstation (Beckman Coulter, Indianapolis, IN, USA), the plates were incubated at room temperature for 1 h, and fluorescence intensity was measured by an Envision plate reader (PerkinElmer, Shelton, CT).
% is set by controls: 0 for no effect and ±100 for the full control effect.

Sequence of Peroxisome proliferator-activated receptor gamma (Homo sapiens) (P37231 whole entry, looked up): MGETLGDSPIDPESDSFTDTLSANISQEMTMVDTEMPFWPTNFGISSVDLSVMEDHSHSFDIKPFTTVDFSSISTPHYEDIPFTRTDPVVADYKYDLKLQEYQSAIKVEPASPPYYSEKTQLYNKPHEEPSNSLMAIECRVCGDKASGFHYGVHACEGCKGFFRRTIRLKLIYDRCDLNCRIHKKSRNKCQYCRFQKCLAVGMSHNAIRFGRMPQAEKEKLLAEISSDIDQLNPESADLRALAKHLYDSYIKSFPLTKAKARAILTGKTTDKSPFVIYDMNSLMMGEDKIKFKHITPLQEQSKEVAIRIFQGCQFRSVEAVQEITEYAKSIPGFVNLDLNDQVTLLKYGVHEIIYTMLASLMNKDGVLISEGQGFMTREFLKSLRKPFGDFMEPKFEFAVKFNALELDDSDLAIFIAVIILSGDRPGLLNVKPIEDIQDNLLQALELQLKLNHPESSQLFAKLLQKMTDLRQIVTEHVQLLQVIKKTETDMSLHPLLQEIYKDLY

Structure (SMILES) | activation
O=C1C=CCCC1 | 3.12% [at 78.9 µM] (inactive)
CCCCOC(=O)CC#N | 4.96% [at 78.9 µM] (inactive)
CNc1ccccc1 | -0.307% (inactive)
CCCCCCCCCCCCCCCCC(=O)O | 2.92% (inactive)
CC(C)C/C=C(\C=O)c1ccccc1 | -7.97% (inactive)
O=C(O)CNc1ccccc1 | -0.122% (inactive)
CCCCCCC/C=C/C=O | -1.95% (inactive)
FC(F)(Cl)C(F)(Cl)Cl | 2.02% (inactive)
O=C(O)c1ccccc1-n1cc(C(=O)O)c(=O)c2cc(Nc3c(F)cc(F)cc3Cl)c(Cl)cc21 | 2.01% (inactive)
CC(Cc1ccccc1)(NC(=O)CN)c1ccccc1 (stereo not given) | -4.28% (inactive)
O=[N+]([O-])c1ccccc1CCO | -0.118% [at 78.9 µM] (inactive)
C=C(C)C(=O)OCCCCCCCCCCOC(=O)C(=C)C | -2.36% (inactive)
CC(C)=CCCC(C)C=O (stereo not given) | -0.692% (inactive)
O=[N+]([O-])c1ccc(Cl)cc1Cl | -0.372% (inactive)
CCCCCCCCOCCCN | -7.97% (inactive)
CCC(C)CCCC(C)(C)O (stereo not given) | 1.78% (inactive)
CC(C)(C)c1ccc(CCC=O)cc1 | 5.4% (inactive)
C1CCN(CN2CCCCC2)CC1 | 1.62% (inactive)
CC(O)C(C)O (stereo not given) | -2.18% [at 78.9 µM] (inactive)
CCCCCCCCCCCCCCCCN | -2.94% (inactive)

Structure (SMILES) | activation
COC(=O)C(C)(C)C | 1.76% [at 78.9 µM] (inactive)
C(/C=C/C=C/Nc1ccccc1)=Nc1ccccc1 | -2.65% (inactive)
CC1=CC(=C(c2ccc(N)cc2)c2ccc(N)cc2)C=CC1=N | -4.84% [at 7.08 µM] (inactive)
CS(C)=O | -0.0433% (inactive)
O=P(c1ccccc1)(c1ccccc1)c1ccccc1 | -3.88% (inactive)
C=CC(=O)OCCCCCCCCCC | -4.49% (inactive)
Cc1cc(C)c(C)c(O)c1 | -8.61% (inactive)
COC=O | 1.2% [at 7.08 µM] (inactive)
CCC(CC)C(=O)O | -2.09% (inactive)
O=Cc1ccc(Cl)c([N+](=O)[O-])c1 | 0.599% (inactive)
Cc1cc(N)n(-c2ccccc2)n1 | 3.5% (inactive)
Cc1ccc(S(=O)(=O)NC(=O)NC2CCCC2)cc1 | 0.789% (inactive)
COC(=O)c1cc(Cl)ccc1[N+](=O)[O-] | -0.423% (inactive)
COc1cc(C)c(Cc2cnc(N)nc2N)cc1OC | -1.02% (inactive)
CCOC(OCC)OCC | 2.95% (inactive)
c1ccc(CN(Cc2ccccc2)Cc2ccccc2)cc1 | 0.782% (inactive)
CCCN(C1CCN(C(=O)C2CCNCC2)CC1)[C@@H]1CCc2ccc(OC)cc2C1 | -11.2% (inactive)
O=[N+]([O-])c1cccc(I)c1 | -3.62% (inactive)
O=S(=O)(O)c1cc(Cl)c(Cl)cc1Cl | 7.64% (inactive)
CC1(C)C(=O)NC(=O)N1CO | -0.742% (inactive)
